HepG2 tox – HepG2 cytotoxicity, counter-screen for TGF-b inhibitors; HepG2 CAGA-GFP viability, ATP luminescence, 18 h; Potency, µM (titrated, usually from 46.1 µM), for inactives: at the highest dose activity change, negative = cytotoxicity, actives largely listed as cytotoxic; 0.76% of 410,000 active; note: potency is the fitted concentration of half-maximal effect
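HepG2 CAGA-GFP cells (1000/well, DMEM with 1% FBS) received compound, then TGF-beta at 500 pg/mL final, and were incubated 18 hours at 37 degrees C. Viability was read by CellTiter-Glo luminescence. Media-only wells were set as complete cell-killing and DMSO as no toxicity.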
TGFb SMAD3 inh – blocks TGF-b signaling; HepG2 CAGA-GFP TGF-b/SMAD3 reporter, GFP fluorescence, 18 h; TGF-beta stimulated, 500 pg/mL final; Potency, µM (top dose mostly 46.1 µM), inactives show at the top dose activity, negative = inhibition, usual class: inhibitors; 1.2% of 410,000 active; note: potency is the fitted concentration of half-maximal effect; % is set by controls: 0 for no effect and ±100 for the full control effect; nearly all actives have a fitted effect of over 65% in size
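GFP signal (ex488/em500-530) from TGF-beta-stimulated HEPG2 CAGA-GFP cells, 500 pg/mL final, 18 h at 37 degrees C in DMEM plus 1% FBS, normalized to unstimulated and DMSO-stimulated controls.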
DT40 TDP1 no CPT – qHTS for Inhibitors of human tyrosyl-DNA phosphodiesterase 1 (TDP1): qHTS in cells in absence of CPT; DT40 Tdp1-/- hTDP1 cells, no CPT, ATP luminescence, 48 h; Potency, µM (series often up to 46.2 µM), for the others: at the highest dose activity change, negative = growth inhibition, actives largely listed as inhibitors; 15% of 420,000 active; AID 686978, 2013; note: potency is the fitted concentration of half-maximal effect; % is set by controls: 0 for no effect and ±100 for the full control effect; nearly all actives have a fitted effect of over 55% in size
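Growth kinetics read by CellTiter-Glo luminescence after ≥48 hr at 37 °C. Cells: DT40 Tdp1-/- stably carrying human TDP1, 400 per well, compound exposure in the absence of CPT (DMSO vehicle).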
IL-1B inflam inh – inhibitors of inflammasome signaling (IL-1 beta secretion) | activity change, % at 57.5 µM | 4.7% of 360,000 active | AID 743279 | THP-1 LPS/ATP IL-1B secretion, AlphaLISA, 16 h; stronger effect = lower value; in the data active = activity change below about -50%; inconclusive = mostly about -30% to -49%; note: % is set by controls: 0 for no effect and ±100 for the full control effect
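THP-1 cells pretreated 1 hr with compounds (up to 57.5 uM final), then stimulated with LPS (250 ng/mL final) plus ATP (1.25 mM final); secreted IL-1B measured by AlphaLISA after 16 hr, decreased signal indicating inhibition.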
TDP1 block – inhibitors of human tyrosyl-DNA phosphodiesterase TDP1 | Q9NUW8 | recombinant TDP1, AlphaScreen DNA substrate cleavage | Potency, µM (highest dose often 130 µM), without a hit: at the highest dose activity change, negative = inhibition, most hits filed as inhibitors | 0.28% of 350,000 active; note: potency is the fitted concentration of half-maximal effect; % is set by controls: 0 for no effect and ±100 for the full control effect; nearly all actives have a fitted effect of over 40% in size
Target sequence (Q9NUW8 whole entry, looked up): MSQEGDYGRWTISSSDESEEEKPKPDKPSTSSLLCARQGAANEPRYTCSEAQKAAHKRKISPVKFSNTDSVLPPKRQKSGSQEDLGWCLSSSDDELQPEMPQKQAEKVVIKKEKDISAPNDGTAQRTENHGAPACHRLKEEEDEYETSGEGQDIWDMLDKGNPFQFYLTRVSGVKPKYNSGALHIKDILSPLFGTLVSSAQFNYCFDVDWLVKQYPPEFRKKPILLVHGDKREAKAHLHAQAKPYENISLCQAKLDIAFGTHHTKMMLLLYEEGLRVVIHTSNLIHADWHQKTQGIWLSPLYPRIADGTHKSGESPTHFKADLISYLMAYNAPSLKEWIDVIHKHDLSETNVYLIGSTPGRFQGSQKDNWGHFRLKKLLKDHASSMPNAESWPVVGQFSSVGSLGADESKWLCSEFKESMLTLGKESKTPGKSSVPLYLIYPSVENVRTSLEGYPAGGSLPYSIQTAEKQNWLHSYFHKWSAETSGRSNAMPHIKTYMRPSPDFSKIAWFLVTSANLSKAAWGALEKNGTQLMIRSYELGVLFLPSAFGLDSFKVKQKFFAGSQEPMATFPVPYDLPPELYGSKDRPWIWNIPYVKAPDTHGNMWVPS
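Tdp1 1 nM final; 15 min RT w/ cpd; substrate 15 nM, 5 min; beads 10 ug/ml, 10 min; AlphaScreen read. Neg ctrl: no enzyme.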
TDP1 cell CPT – DT40-hTDP1 cell growth loss with CPT. Potency, µM (highest dose often 46.2 µM), for inactives: at the highest dose activity change, negative = growth inhibition, most hits filed as inhibitors. chicken DT40 Tdp1-/-;hTDP1 cells + 20 nM CPT, ATP luminescence, 48 h. AID 686979. 12% of 420,000 active; note: potency is the fitted concentration of half-maximal effect; % is set by controls: 0 for no effect and ±100 for the full control effect; nearly all actives have a fitted effect of over 55% in size
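Cell growth measured by CellTiter-Glo luminescence after a minimum 48 h, 37 C compound exposure with 20 nM CPT in Tdp1-knockout DT40 cells stably expressing hTDP1, seeded 400/well; qHTS titration format.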
Active calls of the source: *; ? = inconclusive; . = no result shown; ! = not active in a repeat; [ ] = remark or other dose. A selection: hits, their analogues and other compounds. The true share with any hit is near 19%. Unless noted, calls come from the whole dose curve; as a rule, active = well fitted curve in the direction sought with a large enough effect; inconclusive = small, poorly fitted or top-dose-only effect, or another doubt; inactive = no such curve, though single readings can be large; an effect the other way counts as inactive or inconclusive.

SMILES	HepG2 tox	TGFb SMAD3 inh	DT40 TDP1 no CPT	IL-1B inflam inh	TDP1 block	TDP1 cell CPT
CCn1nc(C)c(CN2Cc3ccccc3OC(c3ccccc3OC)C2)c1C (stereo not drawn)	.	.	?	.	.	3%[9.04 µM]
CN1CCN(C2=C(Cl)C(=O)N(c3cccc(Cl)c3)C2=O)CC1	-16%	-6%	-4%	-25	8%	-9%
CC(=O)c1cccc(NCC(=O)Nc2cccc(S(=O)(=O)N3CCCCC3)c2)c1	-5%	-7%	?	-6	.	?
COc1ccc(CCNC(=O)CSc2nnc3ccccn23)cc1	3%	0.45µM*	-19%	0	5%	0%
CCN1CCN(C(c2cc3cccc(C)c3[nH]c2=O)c2nnnn2Cc2ccccc2)CC1 (stereo not drawn)	-42%	-13%	-21%	-3	3%	-30%
COc1ccc2[nH]c(=O)c(CN(CCc3ccccc3)C(C)=O)cc2c1	1%	-2%	-16%	-11	0%	-26%
COc1cc(-c2nnc(SCC(=O)N(Cc3ccccc3)C(C)(C)C)o2)cc(OC)c1OC	-15%	?	15µM*	-56*	1%	13µM*
CCN(CC)C(=O)CSC1=N/C(=C/c2ccco2)C(=O)N1c1ccc(OC)c(Cl)c1	-17%	?	?	-54*	0%	21µM*
CN(Cc1ccc(Cl)cc1)C(CCc1ccccc1)C(=O)NC1CCCCC1 (stereo not drawn)	-25%	?	15µM*	43	.	?
O=C(Nc1cccnc1Cl)c1cc(-c2ccc(O)cc2)on1	4%	7%	2%	-2	50µM*	16%
C=CCNC(=O)/C(C#N)=C/c1c(C)nn(-c2ccccc2)c1Cl	-16%	-12%	?	-68*	-5%	?
CN1CCc2c(sc(NC(=O)C3COc4ccccc4O3)c2C(N)=O)C1 (stereo not drawn)	-11%	7%	?	0	6%	?
Cc1cn([C@@H](CCCCNC(=O)OC(C)(C)C)C(=O)NCCCCCCCCCCC(=O)N2CCN(C(=O)OC(C)(C)C)CC2)nn1	-11%	11µM*	7.3µM*	-7	4%	8.2µM*
Cc1ccc2c(c1)c1c(n2CC(O)Cn2c(C)nc3ccccc32)/C(=N\O)CCC1 (stereo not drawn)	-96%	?	23µM*	-3	3%	23µM*
COCCn1c(CNC(=O)c2cc([N+](=O)[O-])ccc2Cl)nc2cccnc21	7%	?	-15%	.	5%	-22%
CCC1CCC(N2CCN(c3cccc(OC)c3)CC2)CC1 (stereo not drawn)	-57%	-25%	3%	-7	.	8%
CCc1ccc(Oc2c(C(F)(F)F)oc3c(CN4CCN(CC)CC4)c(O)ccc3c2=O)cc1	-14%	-14%	?	.	1%	?
COc1ccc(NC(=O)c2cc(-c3ccccc3)nc3c2c(C)nn3-c2ccccc2)c(OC)c1	7%	2%	?	5	2%	?
CCCCCCCCn1c2c(c(=N)c3ccccc31)CCC2	-22%	?	0.41µM*	-96*	0%	0.41µM*
O=C(Nc1ccc(O)cc1)c1cc2ccccc2c(=O)s1	-4%	-3%	16µM*	-27	.	?
Cc1ccc(C(=O)N2CCC3(CC2)Oc2ccc(F)cc2C(=O)C32CC(c3ccc(Cl)cc3)=NO2)s1 (stereo not drawn)	-3%	10%	-21%	?	-1%	-17%
O=C(Nc1nc2n(n1)C(c1ccccc1)C=C(c1ccccc1)N2)c1ccc(Cl)c([N+](=O)[O-])c1 (stereo not drawn)	-7%	-29%	12µM*	.	9%	12µM*
CC1=CC(=C2C(=O)c3ccccc3C2=O)C=C(C)N1C	-20%	-14%	?	-25	-2%	14%
CC(=O)c1cc(NC(=O)c2ccccc2)c(=O)oc1C	-24%	?	33µM*	-102*	-1%	?
Cc1ccc(NC(=O)N2CCN(Cc3nc4ccc(C)cc4o3)CC2)cc1	-15%	-8%	-29%	.	-1%	-25%
SMILES	HepG2 tox	TGFb SMAD3 inh	DT40 TDP1 no CPT	IL-1B inflam inh	TDP1 block	TDP1 cell CPT
Cc1cc(C)cc(NC(=O)c2cnn(-c3ccc(C)c(C)c3)c2C2CCNCC2)c1	-34%	-14%	?	.	7%	?
CC[C@H](C)Cc1cn([C@@H](CCCN=C(NC(=O)OC(C)(C)C)NC(=O)OC(C)(C)C)C(=O)NCCCCCCCCCCC(=O)N2CCN(C(=O)OC(C)(C)C)CC2)nn1	-35%	?	7.3µM*	-26	.	9.2µM*
Cc1nc2cc(-c3cccc(Cl)c3)nn2c(N2CCN(C(=O)c3ccco3)CC2)c1C	.	.	.	.	4%	.
CCc1nnc(NC(=O)CSc2nnc(-c3ccncc3)n2C)s1	0%	-16%	-13%	0	0%	-7%
CC(=O)Nc1cccc(C(=O)/C=C/c2ccc(C)cc2)c1	13µM*	?	10µM*	-102*	-3%	9.2µM*
Cc1cc(C)cc(OCCSc2nc3ccc(NC(=O)COc4ccccc4)cc3s2)c1	-1%	-4%	?	.	2%	?
COC(=O)COc1ccc(-c2nnc(Nc3ccc(O)cc3)c3ccccc23)cc1	11µM*	?	?	.	.	?
COc1ccc(NC(=O)CCNS(=O)(=O)c2ccc3c(c2)CC(C)N3C(C)=O)cc1 (stereo not drawn)	-1%	1%	1%	-1	0%	-5%
CCOC(=O)c1ccc(NC(=O)CC2C(=O)N(c3cccc(OC)c3)C(=O)N2Cc2cccnc2)cc1 (stereo not drawn)	-16%	-16%	21µM*	.	6%	13µM*
O=C(COc1cc2oc(=O)cc(-c3ccccc3)c2cc1Cl)NC(Cc1c[nH]c2ccc(O)cc12)C(=O)O (stereo not drawn)	-3%	3%	-6%	37	.	-22%
CN(C)c1cc[n+](/C(C(=S)Nc2ccc(SC(F)F)cc2)=C(/[O-])c2ccccc2)cc1	-3%	-10%	10µM*	-10	0%	13µM*
CCN(CC)C1CC(=O)N(c2cccc(Cl)c2)C1=O (stereo not drawn)	-17%	-5%	23µM*	-8	.	?
Cc1cc(OCC(=O)Nc2c(C(C)C)cccc2C(C)C)no1	-5%	2%	8.2µM*	30	.	13µM*
COc1ccc(NC(=O)CN2C(=O)C(C)(C)c3ccccc32)cc1Cl	-5%	-27%	?	.	3%	?
COc1cccc(S(=O)(=O)N2CCN(S(=O)(=O)c3ccc4c(c3)OCCO4)CC2)c1	.	.	.	.	2%	.

High-throughput results deposited in PubChem BioAssay by National Center for Advancing Translational Sciences (NCATS).
